Several values for one entry are separate records, joined by “and”; a condition that tells them apart may be missing. Equal values may be shown once. Inconclusive results are not listed. Some structures have more than one record in an assay (separate samples or runs), and their calls can disagree. Values without a mark were called inactive. Activity calls are given as the source filed them. Calls follow the shape of the dose curve; as a rule, active = well fitted inhibition curve with a large enough effect; inconclusive = small, poorly fitted or top-dose-only effect; inactive = flat fitted curve, though single readings scatter. Where a SMILES comes first, the peptide text is derived from it. Bridges are numbered along the chain shown (N, C = ends). [ ]: non-standard residue; d: D form. The star is where a group is joined. X1 = CCC(C)C(N)C1=NC(C(=O)*)CS1; dOrn = NCCC[C@@H](N)C(=O)O
Columns and labels:
CRL-7250 = normal cell line; experiment: Cytotoxic Profiling of Annotated Libraries Using Quantitative High-Throughput Screening (AID 1296008); details: Five cell lines viability, CellTiter-Glo ATP luminescence, 48-72 h; max response: stronger effect = lower value; also: potency is read from the fitted curve at half-maximal effect; as to max response: % is scaled to controls: 0 for no effect and ±100 for the full control effect
Procedure, shortened: (§1)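 Compounds were pin-transferred onto cells and incubated 48 or 72 hr at 37 degree Celsius, 95% humidity. CellTiter-Glo was added, plates sat 10 min at room temperature, then ATP-coupled luminescence was imaged as the viability read-out.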

HEK293 = experiment: as above; details: Five cell lines viability, CellTiter-Glo ATP luminescence, 48-72 h; max response: stronger effect = lower value
Procedure, shortened: as §1

HaCat [1] = experiment: as above; details: Five cell lines viability, CellTiter-Glo ATP luminescence, 48-72 h; max response: stronger effect = lower value
Procedure, shortened: as §1

KB-3-1 = experiment: as above; details: Five cell lines viability, CellTiter-Glo ATP luminescence, 48-72 h; max response: stronger effect = lower value
Procedure, shortened: as §1

NIH3T3 = experiment: as above; details: Five cell lines viability, CellTiter-Glo ATP luminescence, 48-72 h; max response: stronger effect = lower value
Procedure, shortened: as §1

HACAT [2] = experiment: qHTS assay to identify novel small-molecules to repurpose for Merkel cell carcinoma treatment (AID 1296009); details: MCC and control cell lines, CellTiter-Glo viability, 72 h; at 44.8 µM (top of the series) unless noted
Procedure, shortened: (§2)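 Luminescence from CellTiter-Glo, read 10 min after addition at room temperature, reported viability following a 72 hr, 37 degree celsius treatment with NPC or MIPE compounds in titration; values normalized to plate controls.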

HEK293T = experiment: as above; details: MCC and control cell lines, CellTiter-Glo viability, 72 h; series mostly up to 44.8 µM
Procedure, shortened: as §2
Also: nearly all actives have a fitted effect of over 60% in size.

SMILES: CN(C)c1cccc(-c2c3c(=O)n(-c4ccccc4Cl)[nH]c3cc(=O)n2C)c1
- max response (CRL-7250): 3.76%
- Potency (HEK293): 5.88 µM (active)
- outcome (HEK293): inactive
- Potency (HaCat [1]): 14.8 µM (active)
- outcome (HaCat [1]): inactive
- max response (KB-3-1): 5.47%
- max response (NIH3T3): -12.2%
- outcome (NIH3T3): inactive
- outcome (HACAT [2]): inactive
- Potency (HEK293T): inactive

SMILES: CC(C)N(C[C@H]1O[C@@H](n2cnc3c(N)ncnc32)[C@H](O)[C@@H]1O)C1CC(CCc2nc3ccc(C(C)(C)C)cc3[nH]2)C1 (stereo partly specified)
- max response (CRL-7250): -0.229%
- outcome (CRL-7250): inactive
- Potency (HEK293): 7.41 µM (active)
- max response (HaCat [1]): 3.92%
- outcome (HaCat [1]): inactive
- max response (KB-3-1): 5.25%
- max response (NIH3T3): -7.24% and -17.7%
- outcome (HACAT [2]): inactive

SMILES: COc1cc(N2CCC(O)CC2)ccc1Nc1cc(Nc2ccccc2S(=O)(=O)C(C)C)c2cc[nH]c2n1
- Potency (CRL-7250): 33.1 µM (active)
- max response (CRL-7250): -7.16%
- Potency (HEK293): 12.8 µM (active) and 11.7 µM (active)
- Potency (HaCat [1]): 8.31 µM (active)
- Potency (KB-3-1): 14.3 µM (active)
- Potency (NIH3T3): 4.67 µM (active)

SMILES: CC1=C2C(=O)O[C@@H](c3ccoc3)[C@]2(C)CCC1
- max response (CRL-7250): -4.96%
- outcome (CRL-7250): inactive
- max response (HEK293): -8.51% and 3.13%
- max response (HaCat [1]): 0.193%
- max response (KB-3-1): 4.53%
- outcome (KB-3-1): inactive
- max response (NIH3T3): 0.635% and 0.0895%

SMILES: Cc1c(-c2ccnn2C)cc(C(=O)NCc2ccc(S(C)(=O)=O)cn2)c(=O)n1-c1cccc(C(F)(F)F)c1
- max response (CRL-7250): 0.591% and -4.37% and 3.84%
- outcome (CRL-7250): inactive
- max response (HEK293): -6.6% [middle of 4 runs]
- max response (KB-3-1): 2.1% and 7.91%
- outcome (KB-3-1): inactive
- max response (NIH3T3): 0.936% and -17.4% and -7.73%

SMILES: Cc1nn(C)c2c1C(c1ccc(C(F)(F)F)cc1)C(C#N)=C(N)O2 (stereo unspecified)
- max response (CRL-7250): 4.37%
- outcome (CRL-7250): inactive
- max response (HEK293): -4.39% and 2.32%
- max response (HaCat [1]): -6.13% and -14.3%
- max response (KB-3-1): 9.42%
- max response (NIH3T3): 1.84%
- outcome (NIH3T3): inactive

SMILES: CCOc1ccc(-c2ccc(Cn3c(CC(C)(C)C(=O)O)c(SC(C)(C)C)c4cc(OCc5ccc(C)cn5)ccc43)cc2)cn1
- max response (CRL-7250): -21.1% and -6.16%
- max response (HEK293): -15.3%
- outcome (HEK293): inactive
- max response (HaCat [1]): -15.9% and -11.2%
- max response (KB-3-1): -5.24%
- outcome (KB-3-1): inactive
- max response (NIH3T3): -6.34%
- Potency (HEK293T): inactive

SMILES: NC1CCC(N[C@@H]2C[C@H]2c2ccccc2)CC1 (stereo partly specified)
- max response (CRL-7250): 1.1%
- outcome (CRL-7250): inactive
- max response (HEK293): -15.5% and -3.29%
- max response (HaCat [1]): -1.71%
- outcome (HaCat [1]): inactive
- outcome (KB-3-1): inactive
- max response (NIH3T3): 3.03%
- outcome (NIH3T3): inactive
- outcome (HACAT [2]): inactive

SMILES: CC(=O)c1cnc2ccc(-c3cc(Cl)c(O)c(Cl)c3)nc2c1NC1CCC(CN(C)C)CC1 (stereo unspecified)
- Potency (CRL-7250): 166 nM (active) and 1.19 µM (active)
- Potency (HEK293): 52.4 nM (active) and 237 nM (active)
- Potency (HaCat [1]): 0.0331 µM (active)
- Potency (KB-3-1): 0.075 µM (active)
- Potency (NIH3T3): 93.3 nM (active) and 299 nM (active)

SMILES: COc1c(C)c(C(=O)c2ccc(N)c(C(=O)O)c2)n2ccccc12
- max response (CRL-7250): -6.91%
- max response (HEK293): -16.3%
- max response (HaCat [1]): -0.372%
- outcome (HaCat [1]): inactive
- max response (KB-3-1): 4.57% and 7.45%
- outcome (HACAT [2]): inactive

SMILES: C#C[C@]1(O)CC[C@H]2[C@@H]3CCC4=C/C(=N/O)CC[C@@H]4[C@H]3CC[C@@]21CC
- max response (CRL-7250): 4.4%
- max response (HEK293): -0.147%
- max response (HaCat [1]): -21.3%
- max response (KB-3-1): -19.2% and -21.5%
- outcome (NIH3T3): inactive

SMILES: CCC[C@@H]1C[C@@H](C(=O)N[C@@H]([C@H]2O[C@H](SC)[C@H](OP(=O)(O)O)[C@@H](O)[C@H]2O)[C@H](C)Cl)N(C)C1
- max response (CRL-7250): -7.94%
- max response (HEK293): -4.58%
- max response (HaCat [1]): 4.98%
- max response (KB-3-1): -22.3% and -12.7% and 0.837%
- outcome (NIH3T3): inactive

SMILES: CN(NC(=O)CC(=O)NN(C)C(=S)c1ccccc1)C(=S)c1ccccc1
- Potency (CRL-7250): 0.066 µM (active)
- Potency (HEK293): 11.6 nM (active) and 13.2 nM (active)
- outcome (HaCat [1]): inactive
- Potency (KB-3-1): 0.0366 µM (active)
- Potency (NIH3T3): 51.7 nM (active) and 26.3 nM (active)
- outcome (HACAT [2]): inactive

SMILES: CN1Cc2c(N)cccc2C(c2ccccc2)C1 (stereo unspecified)
- max response (CRL-7250): -1.42%
- max response (HEK293): 3.6%
- max response (HaCat [1]): -17.5%
- max response (KB-3-1): -2.79%
- outcome (NIH3T3): inactive

SMILES: CCC(C)C(N)C1=NC(C(=O)N[C@@H](CC(C)C)C(=O)N[C@H](CCC(=O)O)C(=O)N[C@H](C(=O)N[C@H]2CCCCNC(=O)[C@H](CC(N)=O)NC(=O)[C@@H](CC(=O)O)NC(=O)[C@H](Cc3cnc[nH]3)NC(=O)[C@@H](Cc3ccccc3)NC(=O)[C@H]([C@@H](C)CC)NC(=O)[C@@H](CCCN)NC2=O)[C@@H](C)CC)CS1 (stereo partly specified) (X1-L[dE]IK[dOrn]I[dF]H[dD]N; lactam 4-C)
- max response (CRL-7250): 2.99% and -28%
- max response (HEK293): -1.63% and -10.3%
- outcome (HaCat [1]): inactive
- max response (KB-3-1): 8.49%
- outcome (KB-3-1): inactive
- max response (NIH3T3): 2.78%
- outcome (HACAT [2]): inactive [at 17.4 µM]

SMILES: NCc1ccc(OCCCc2sc(-c3ccc4c(c3)/C(=N/Nc3nc5ccccc5s3)CCC4)nc2C(=O)O)cc1
- max response (CRL-7250): -14.2%
- Potency (HEK293): 2.95 µM (active)
- Potency (HaCat [1]): 3.71 µM (active)
- max response (HaCat [1]): 0.629%
- max response (KB-3-1): -25.7%
- max response (NIH3T3): -6.71%
